# Test results reported in PubChem BioAssay (NCATS).
# Inconclusive results are not listed. A call without a number means that no potency is given here. The source made the active and inactive calls. Unless noted, calls follow the shape of the dose curve; as a rule, active = well fitted curve in the direction sought with a large enough effect; inconclusive = small, poorly fitted or top-dose-only effect, or another doubt; inactive = no such curve, though single readings can be large; an effect the other way counts as inactive or inconclusive.
# What was measured:
# [1] = molecular target: M-phase phosphoprotein 8 (Homo sapiens) (UniProt Q99549); experiment: qHTS Validation Assay for Inhibitors for MPP8 Chromodomain Interactions with Methylated Histone Tails (AID 488949);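 also: AlphaScreen signal from MPP8 chromodomain bound to biotinylated H3K9me3 peptide; top concentration of the series differs between compounds; nearly all actives have a fitted effect of over 55% in size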
# Sequence of M-phase phosphoprotein 8 (Homo sapiens) (Q99549 whole entry, looked up): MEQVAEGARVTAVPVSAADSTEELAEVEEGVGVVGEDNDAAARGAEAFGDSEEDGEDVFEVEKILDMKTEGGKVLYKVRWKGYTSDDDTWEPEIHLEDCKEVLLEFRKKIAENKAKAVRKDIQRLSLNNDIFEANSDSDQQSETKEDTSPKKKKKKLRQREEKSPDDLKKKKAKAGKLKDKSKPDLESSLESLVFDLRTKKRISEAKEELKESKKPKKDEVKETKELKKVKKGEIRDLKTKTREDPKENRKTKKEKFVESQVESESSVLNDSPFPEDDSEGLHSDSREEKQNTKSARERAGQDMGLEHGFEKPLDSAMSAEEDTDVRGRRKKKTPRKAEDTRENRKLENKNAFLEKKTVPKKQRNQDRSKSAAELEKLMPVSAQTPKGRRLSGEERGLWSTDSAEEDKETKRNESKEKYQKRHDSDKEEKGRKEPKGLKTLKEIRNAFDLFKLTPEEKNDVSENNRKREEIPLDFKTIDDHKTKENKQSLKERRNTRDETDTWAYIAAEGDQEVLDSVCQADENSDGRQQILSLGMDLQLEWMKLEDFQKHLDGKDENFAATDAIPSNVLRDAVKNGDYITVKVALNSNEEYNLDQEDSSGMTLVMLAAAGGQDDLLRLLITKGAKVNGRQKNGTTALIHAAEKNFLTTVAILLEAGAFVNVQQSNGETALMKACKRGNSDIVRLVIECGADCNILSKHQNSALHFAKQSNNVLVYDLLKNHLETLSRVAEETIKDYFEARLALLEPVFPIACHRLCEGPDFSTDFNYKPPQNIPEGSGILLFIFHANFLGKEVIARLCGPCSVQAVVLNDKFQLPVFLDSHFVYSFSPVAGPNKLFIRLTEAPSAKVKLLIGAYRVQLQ
# Procedure, shortened: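 AlphaScreen proximity signal from streptavidin donor and Ni-chelate acceptor beads (10 ug/mL each) reported binding of MPP8 to trimethyl-K9 H3(1-18) peptide, both at 50 nM. The complex formed 30 min before a 30 min compound exposure at room temperature, in PBS pH 7.4.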
# [2] = molecular target: Methanococcus maripaludis chaperonin (MmCpn) (UniProt Q6LX38); experiment: High-Throughput Screening for Modulators of Cytosolic Chaperonin Activity: MmCpn Primary Screen (AID 488978);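 also: 50 nM MmCpn enzyme hydrolysing 30 µM ATP at 37 °C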
# Sequence of Methanococcus maripaludis chaperonin (MmCpn) (Q6LX38 1-543): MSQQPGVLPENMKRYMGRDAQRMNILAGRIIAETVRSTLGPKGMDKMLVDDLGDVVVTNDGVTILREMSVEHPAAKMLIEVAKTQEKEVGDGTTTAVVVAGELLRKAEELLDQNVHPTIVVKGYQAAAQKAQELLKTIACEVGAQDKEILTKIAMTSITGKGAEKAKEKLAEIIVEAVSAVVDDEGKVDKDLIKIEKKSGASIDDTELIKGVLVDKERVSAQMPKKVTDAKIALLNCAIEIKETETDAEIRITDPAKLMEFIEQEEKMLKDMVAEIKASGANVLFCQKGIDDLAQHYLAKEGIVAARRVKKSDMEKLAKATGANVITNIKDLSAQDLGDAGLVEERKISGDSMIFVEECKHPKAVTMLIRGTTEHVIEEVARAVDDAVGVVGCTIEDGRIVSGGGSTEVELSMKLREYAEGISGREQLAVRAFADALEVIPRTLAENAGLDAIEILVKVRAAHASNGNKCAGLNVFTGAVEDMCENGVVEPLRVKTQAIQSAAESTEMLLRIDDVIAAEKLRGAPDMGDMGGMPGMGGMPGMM
# Procedure, shortened: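 ATPase activity of 50 nM MmCpn was assayed with 30 uM ATP, 10 minutes at 37C, after a 5 min compound preincubation at room temperature. ADP production was read as HTRF emission at 590 and 665 nm.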
# [3] = molecular target: D(1A) dopamine receptor (Homo sapiens) (UniProt P21728); experiment: HTS Assay for Allosteric Agonists of the Human D1 Dopamine Receptor: Primary Screen for Agonists (AID 488981)
# Sequence of D(1A) dopamine receptor (Homo sapiens) (P21728 whole entry, looked up): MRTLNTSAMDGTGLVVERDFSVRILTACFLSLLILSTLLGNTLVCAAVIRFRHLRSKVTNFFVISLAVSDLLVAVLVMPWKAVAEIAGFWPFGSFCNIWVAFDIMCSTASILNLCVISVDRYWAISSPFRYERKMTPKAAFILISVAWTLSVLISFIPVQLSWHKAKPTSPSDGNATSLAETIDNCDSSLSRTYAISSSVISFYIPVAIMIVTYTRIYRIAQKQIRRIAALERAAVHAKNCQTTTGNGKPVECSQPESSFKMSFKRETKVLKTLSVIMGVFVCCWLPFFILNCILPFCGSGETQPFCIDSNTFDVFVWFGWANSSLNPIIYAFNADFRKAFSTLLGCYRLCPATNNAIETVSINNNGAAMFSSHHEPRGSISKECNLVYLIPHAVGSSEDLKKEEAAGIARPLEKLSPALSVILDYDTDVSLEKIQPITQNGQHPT
# Procedure, shortened: (§1)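 Tetracycline-induced HEK293 Trex D1 cells with forced coupling to calcium, loaded with no-wash calcium dye; kinetic fluorescence read 180 s after compound addition for agonism, then a further 180 s after an EC20 dopamine challenge for potentiation.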
# [4] = molecular target: D(1A) dopamine receptor (Homo sapiens) (UniProt P21728); experiment: HTS Assay for Allosteric Agonists of the Human D1 Dopamine Receptor: Primary Screen for Potentiators (AID 488982)
# Procedure, shortened: as §1
# [5] = molecular target: ATP-dependent 6-phosphofructokinase (Trypanosoma brucei brucei) (UniProt O15648); experiment: qHTS Assay to Find Inhibitors of T. brucei phosphofructokinase: hit validation (AID 492961); also: series mostly up to about 51 µM
# Sequence of ATP-dependent 6-phosphofructokinase (Trypanosoma brucei brucei) (O15648 whole entry, looked up): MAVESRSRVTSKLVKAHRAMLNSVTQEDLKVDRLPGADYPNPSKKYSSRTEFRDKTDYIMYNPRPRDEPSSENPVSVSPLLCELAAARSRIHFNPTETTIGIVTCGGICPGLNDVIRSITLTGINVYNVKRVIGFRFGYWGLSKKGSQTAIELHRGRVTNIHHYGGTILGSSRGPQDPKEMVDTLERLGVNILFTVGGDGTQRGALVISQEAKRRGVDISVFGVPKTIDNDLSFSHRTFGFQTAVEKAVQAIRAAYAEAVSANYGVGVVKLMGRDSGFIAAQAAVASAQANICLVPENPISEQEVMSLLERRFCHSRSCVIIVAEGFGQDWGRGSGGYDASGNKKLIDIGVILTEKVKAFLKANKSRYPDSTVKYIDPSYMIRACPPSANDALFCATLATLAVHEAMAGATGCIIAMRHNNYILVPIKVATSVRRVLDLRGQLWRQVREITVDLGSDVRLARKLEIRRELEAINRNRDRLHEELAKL
# Procedure, shortened: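 Luminescence from ADP-Glo reports ADP generated as T. brucei PFK (1.25 nM) phosphorylates 0.5 mM fructose-6-phosphate using 0.1 mM ATP. Reactions ran 45 min at room temperature, pH 8.0.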
# [6] = molecular target: ATPase family AAA domain-containing protein 5 (Homo sapiens) (UniProt Q96QE3); experiment: Validation screen for small molecules that inhibit ELG1-dependent DNA repair in human embryonic kidney (HEK293T) cells expressing luciferase-tagged ELG1 (AID 493107); also: nearly all actives have a fitted effect of over 70% in size; also: potency is read from the fitted curve at half-maximal effect
# Procedure, shortened: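 Quantitative HTS in HEK293T cells carrying luciferase-tagged ELG1, stimulated with 5-fluorouridine alongside compound for 16 hr. Loss of luciferase signal marks inhibition of ELG1 response.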
# [7] = qHTS for Inhibitors of Cell Surface uPA Generation: Validation Assay (AID 493164);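 also: RAW 264.7 macrophage cells exposed to compound for 18 h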
# Procedure, shortened: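 RAW 264.7, 4000 cells/well, o/n plating; cpd 7-pt 1:5 dilution 2.45 nM–38.3 uM final; 18 h, 37 C/5% CO2; ATP-Lite, 5 s luminescence exposure.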
# [8] = molecular target: Phosphoglycerate kinase, glycosomal (Trypanosoma brucei brucei) (UniProt P07378); experiment: qHTS Validation Assay to Find Inhibitors of Phosphoglycerate Kinase (AID 504547)
# Sequence of Phosphoglycerate kinase, glycosomal (Trypanosoma brucei brucei) (P07378 whole entry, looked up): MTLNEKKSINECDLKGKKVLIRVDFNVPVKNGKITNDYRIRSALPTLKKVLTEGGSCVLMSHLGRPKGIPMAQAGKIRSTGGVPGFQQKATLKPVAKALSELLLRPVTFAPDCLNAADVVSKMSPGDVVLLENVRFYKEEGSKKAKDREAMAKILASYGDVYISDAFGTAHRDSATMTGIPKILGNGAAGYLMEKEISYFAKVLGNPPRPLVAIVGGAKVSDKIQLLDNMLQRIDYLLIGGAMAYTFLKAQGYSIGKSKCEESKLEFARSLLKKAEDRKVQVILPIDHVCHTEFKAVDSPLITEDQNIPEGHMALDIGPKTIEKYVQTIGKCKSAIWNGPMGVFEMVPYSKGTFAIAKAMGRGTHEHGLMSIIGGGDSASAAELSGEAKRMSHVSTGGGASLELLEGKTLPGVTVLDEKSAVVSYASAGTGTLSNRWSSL
# Procedure, shortened: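 PGK activity was coupled to GAPDH (100nM final), which generates the unstable substrate 1,3-bisphosphoglycerate in-well. Reactions ran 60 minutes at room temperature in 100mM TEA pH 7.6, 5mM MgCl2, 0.01% Tween-20, then Kinase-Glo Plus luminescence was read.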
# [9] = molecular target: phosphoglycerate mutase (Leishmania major) (UniProt Q4Q090); experiment: qHTS Validation Assay to Find Inhibitors of Phosphoglycerate Mutase (AID 504548);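 also: end-point luminescence from Kinase-GloPlus after the PGAM reaction; series mostly up to about 58 µM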
# Sequence of phosphoglycerate mutase (Leishmania major) (Q4Q090 1-553): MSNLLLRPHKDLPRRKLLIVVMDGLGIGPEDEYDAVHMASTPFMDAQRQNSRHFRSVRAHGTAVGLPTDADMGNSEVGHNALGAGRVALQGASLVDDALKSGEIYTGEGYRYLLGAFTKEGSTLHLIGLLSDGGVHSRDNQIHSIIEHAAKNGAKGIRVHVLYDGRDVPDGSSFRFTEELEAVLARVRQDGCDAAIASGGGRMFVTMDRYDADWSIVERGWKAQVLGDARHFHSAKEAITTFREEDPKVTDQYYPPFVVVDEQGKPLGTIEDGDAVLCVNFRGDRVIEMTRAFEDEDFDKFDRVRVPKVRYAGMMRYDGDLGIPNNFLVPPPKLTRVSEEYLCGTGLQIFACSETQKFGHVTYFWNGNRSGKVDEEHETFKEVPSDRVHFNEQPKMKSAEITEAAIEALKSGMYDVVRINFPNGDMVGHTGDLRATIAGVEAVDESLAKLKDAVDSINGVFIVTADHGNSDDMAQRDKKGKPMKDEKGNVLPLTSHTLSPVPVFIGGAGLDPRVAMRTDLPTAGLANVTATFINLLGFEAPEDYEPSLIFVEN
# Procedure, shortened: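 Inhibition of L. major PGAM was assessed by Kinase-GloPlus luminescence following a 45-minute room-temperature reaction with enzyme at 1.25nM final.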
# [10] = Inducers of the Endoplasmic Reticulum Stress Response (ERSR) in human glioma: Validation (AID 504836)
# Procedure, shortened: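 Stably transfected U87-MG glioma cells carrying a GRP78-based luciferase sensor; 16 h compound incubation. Luminescence end-point read 10 min after Bright-Glo addition at room temperature.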
# [11] = molecular target: Ubiquitin carboxyl-terminal hydrolase 1 (Homo sapiens) (UniProt O94782); experiment: Inhibitors of USP1/UAF1: Pilot qHTS (AID 504865);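 also: rhodamine fluorescence freed from ubiquitin-rhodamine substrate followed over time; top concentration of the series differs between compounds; nearly all actives have a fitted effect of over 35% in size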
# Sequence of Ubiquitin carboxyl-terminal hydrolase 1 (Homo sapiens) (O94782 whole entry, looked up): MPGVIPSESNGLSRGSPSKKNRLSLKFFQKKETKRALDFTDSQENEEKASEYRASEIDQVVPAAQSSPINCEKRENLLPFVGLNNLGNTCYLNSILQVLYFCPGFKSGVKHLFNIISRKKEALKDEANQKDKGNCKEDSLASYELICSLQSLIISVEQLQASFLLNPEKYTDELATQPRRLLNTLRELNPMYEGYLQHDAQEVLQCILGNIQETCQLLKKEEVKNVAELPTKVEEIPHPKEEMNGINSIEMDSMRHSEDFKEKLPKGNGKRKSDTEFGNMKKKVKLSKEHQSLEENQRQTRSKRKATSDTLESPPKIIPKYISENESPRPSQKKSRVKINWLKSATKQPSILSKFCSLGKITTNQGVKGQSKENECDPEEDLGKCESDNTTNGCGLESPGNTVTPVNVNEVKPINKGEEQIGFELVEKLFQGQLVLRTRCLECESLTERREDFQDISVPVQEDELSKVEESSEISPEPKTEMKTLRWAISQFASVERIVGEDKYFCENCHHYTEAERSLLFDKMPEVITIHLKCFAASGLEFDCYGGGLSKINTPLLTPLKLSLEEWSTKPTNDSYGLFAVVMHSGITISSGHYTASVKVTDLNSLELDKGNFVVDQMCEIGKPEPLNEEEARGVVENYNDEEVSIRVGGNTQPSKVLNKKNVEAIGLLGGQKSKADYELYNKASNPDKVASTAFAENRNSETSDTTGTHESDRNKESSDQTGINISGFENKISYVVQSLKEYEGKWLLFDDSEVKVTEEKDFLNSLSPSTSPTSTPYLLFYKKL
# Procedure, shortened: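 Deubiquitinase activity followed as kinetic rhodamine fluorescence release from 150 nM Ub-Rho. 1 nM USP1/UAF1 with compound, after 15 min room-temperature preincubation, in HEPES pH 7.8 buffer containing TCEP, EDTA, BSA and Tween-20.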
# [12] = molecular target: Flap endonuclease 1 (Homo sapiens) (UniProt P39748); experiment: qHTS Validation Assay for the Inhibitors of Human Flap endonuclease 1 (FEN1) (AID 488816)
# Procedure, shortened: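 Human FEN1 (10 nM) preincubated 15 min at room temperature with compounds, then flap DNA substrate added at 50 nM final. Fluorescence read at 0 and 15 min; concentration-response fitted with four-parameter Hill equation.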
# [13] = molecular target: Transient receptor potential cation channel subfamily V member 1 (Homo sapiens) (UniProt Q8NER1); experiment: HTS Assay for Compounds that Act as Enhancers of the Vanilloid Receptor 1 (AID 488979)
# Sequence of Transient receptor potential cation channel subfamily V member 1 (Homo sapiens) (Q8NER1 whole entry, looked up): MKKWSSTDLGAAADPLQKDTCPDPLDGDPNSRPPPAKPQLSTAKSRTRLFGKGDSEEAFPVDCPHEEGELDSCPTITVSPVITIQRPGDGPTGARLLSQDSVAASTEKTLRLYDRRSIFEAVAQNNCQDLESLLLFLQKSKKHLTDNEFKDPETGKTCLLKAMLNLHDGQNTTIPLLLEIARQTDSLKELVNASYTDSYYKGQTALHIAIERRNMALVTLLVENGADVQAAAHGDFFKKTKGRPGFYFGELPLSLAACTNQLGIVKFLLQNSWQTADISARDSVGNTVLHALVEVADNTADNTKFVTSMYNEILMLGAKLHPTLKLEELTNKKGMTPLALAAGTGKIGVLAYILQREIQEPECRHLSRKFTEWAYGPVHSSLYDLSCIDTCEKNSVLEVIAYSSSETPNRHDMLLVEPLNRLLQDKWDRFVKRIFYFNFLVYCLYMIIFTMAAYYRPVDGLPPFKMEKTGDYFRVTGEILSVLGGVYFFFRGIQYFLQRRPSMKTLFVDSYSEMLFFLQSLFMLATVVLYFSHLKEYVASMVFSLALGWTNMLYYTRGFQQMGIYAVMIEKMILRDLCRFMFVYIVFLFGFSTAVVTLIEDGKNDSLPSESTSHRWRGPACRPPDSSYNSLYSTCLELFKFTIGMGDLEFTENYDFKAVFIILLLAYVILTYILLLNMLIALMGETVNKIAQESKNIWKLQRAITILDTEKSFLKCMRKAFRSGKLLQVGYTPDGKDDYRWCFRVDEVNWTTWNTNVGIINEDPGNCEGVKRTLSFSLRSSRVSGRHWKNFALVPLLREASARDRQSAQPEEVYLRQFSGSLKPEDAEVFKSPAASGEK
# Procedure, shortened: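 TRPV1 cells loaded with Fluo-8 calcium dye; compound added and Ca2+ signal (ex 480/em 520 nm) followed 3 min, then capsaicin at EC20 added and read 2 more min to detect enhancement.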
# [14] = molecular target: Galactokinase (Homo sapiens) (UniProt P51570); experiment: qHTS Validation Assay for Inhibitors of Human Galactokinase (GALK) (AID 493189)
# Procedure, shortened: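 Inhibition was measured as remaining ATP, detected by luciferase luminescence after a 1 h room-temperature reaction. Final conditions: 5 nM GALK, 100 uM galactose, 35 uM ATP, pH 8.0 HEPES buffer.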
# [15] = Validation screen for small molecules that induce DNA re-replication in SW480 colon adenocarcinoma cells (AID 504364)
# Procedure, shortened: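 Cells are treated 48 hr with test compound, stained 40 min with Hoechst at 37 C, and scanned for nuclear fluorescence; compounds inducing re-replication increase nuclei with elevated intensity.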
# [16] = molecular target: Peptidyl-prolyl cis-trans isomerase NIMA-interacting 1 (Homo sapiens) (UniProt Q13526); experiment: qHTS Validation Assay to Find Inhibitors of Pin1 (AID 504536; active = well fitted inhibition curve with a large enough effect in the polarisation, with a control signal flat, not every such curve was filed as active; the % refers to the polarisation)
# Procedure, shortened: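 Fluorescence polarization competition: compounds (titration) displace HiFluor-488-labeled Pin1-1b peptide from Pin1 (0.3 uM final) in pH 7.5 HEPES buffer with DTT, 10 min at room temperature; %Activity normalized to no-enzyme wells, curves fitted.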
smiles,measurement,setting,value
CC[C@@H](CO)NC(=O)[C@@H]1C=C2c3cccc4c3c(cn4C)C[C@H]2N(C)C1,Potency,[1],inactive
same,outcome,[2],inactive
same,Potency,[3],inactive
same,Potency,[4],inactive
same,outcome,[5],inactive
same,Potency,[6],inactive
same,outcome,[7],inactive
same,Potency,[8],inactive
same,outcome,[9],inactive
same,outcome,[10],inactive
same,Potency,[11],inactive
CC(C)(C)NCC(O)c1cc(Cl)c(N)c(Cl)c1 (configuration not stated),outcome,[5],inactive
same,Potency,[11],inactive
OCCOc1ccccc1,outcome,[5],inactive
same,Potency,[11],inactive
CCCC1CCCCN1 (configuration not stated),outcome,[5],inactive
same,Potency,[11],inactive
FC(F)(F)c1cccc(C2=CCN(CCc3ccc4ccccc4c3)CC2)c1,outcome,[5],inactive
CN1C(=S)CN=C(c2ccccc2)c2cc(Cl)ccc21,outcome,[5],inactive
CCOC(=O)c1ncn2c1CN(C)C(=O)c1cc(F)ccc1-2,Potency,[12],inactive
same,outcome,[10],inactive
CN(C)CCc1ccc(O)cc1,outcome,[5],inactive
same,Potency,[11],inactive
O=c1[nH]c2ccccc2n1CCCN1CCC(n2c(=O)[nH]c3cc(Cl)ccc32)CC1,Potency,[1],inactive
same,outcome,[2],inactive
same,outcome,[13],inactive
same,Potency,[3],inactive
same,Potency,[4],inactive
same,outcome,[5],inactive
same,Potency,[6],16.4 µM (active)
same,outcome,[7],inactive
same,outcome,[14],inactive
same,Potency,[15],inactive
same,Potency,[16],inactive
same,Potency,[8],inactive
same,outcome,[9],inactive
same,outcome,[10],inactive
same,Potency,[11],inactive
O=C(NC(O)C(Cl)(Cl)Cl)NC(O)C(Cl)(Cl)Cl (configuration not stated),outcome,[5],inactive
same,Potency,[11],inactive
Oc1ccccc1-c1ccccc1,outcome,[5],inactive
same,Potency,[11],inactive
C[C@]12C/C(=C/O)C(=O)C[C@@H]1CC[C@@H]1[C@@H]2CC[C@@]2(C)[C@H]1CC[C@]2(C)O,outcome,[5],inactive
same,Potency,[11],inactive
CC(=O)CCCCn1c(=O)c2c(ncn2C)n(C)c1=O,outcome,[10],inactive
Cc1ccc(-c2nc3ccc(C)cn3c2CC(=O)N(C)C)cc1,outcome,[5],inactive
same,Potency,[11],inactive
COC(=O)[C@H]1[C@H]2C[C@@H]3c4[nH]c5cc(OC)ccc5c4CCN3C[C@H]2C[C@@H](OC(=O)c2cc(OC)c(OC)c(OC)c2)[C@@H]1OC,outcome,[10],inactive
C=C1CC[C@@]2(O)[C@H]3Cc4ccc(O)c5c4[C@@]2(CCN3CC2CC2)[C@H]1O5,outcome,[5],inactive
same,Potency,[11],inactive
CCN(CC)CCOC(=O)C(O)(c1ccccc1)c1ccccc1,outcome,[5],inactive
same,Potency,[11],inactive
